These results are taken from PubChem BioAssay.

Activity calls are given as the source filed them.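 Rule for the calls, unless noted: active = inhibition at or above 50% relative to wild type and mutant plate controls; inactive = inhibition below 50%.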

A short description of experiment [1]: inhibitors of TNFa-induced NFkB p65 translocation, primary screen, imaging, HUVEC, MLSMR starter and 10KST1 sets (AID 438;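 active = inhibition above 20% together with a positive visual image hit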;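 note: compound added about 3h40 before a 20 min TNFalpha stimulation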;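 for inhibition: signal is the nuclear over cytoplasmic p65 intensity ratio per well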). The settings on record: HUVEC TNFa-induced p65 nuclear translocation; cell count: measured here: nuclei count (cytotoxicity indicator), at 2.08 µM; inhibition: at 2 µM, stronger effect = higher value, 0% TNFa-plus-vehicle, 100% no-TNFa wells.
Experiment [2] in a line: inhibitors of E-selectin induction by TNFa, primary screen, imaging, HUVEC, immunofluorescence, MLSMR starter and 10KST1 sets (AID 487;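 active = visually confirmed hit in the image check and inhibition above 20%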;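 for inhibition: signal is fraction of cell area covered by stained E-selectin grains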;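 for nuclei count: 100% = median nuclei count of all wells on the same plate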). The settings on record: HUVEC TNFalpha-induced E-selectin immunofluorescence imaging, at 2 µM; inhibition: stronger effect = higher value; nuclei count: measured here: cell number, toxicity.
The nature of experiment [3]: DUSP6 inhibitors restoring Erk phosphorylation by chemical complementation, primary imaging in DUSP6-transfected HeLa (AID 609;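 active = compounds giving at least 50% inhibition in the cell-based MKP-3 phosphatase rescue imaging test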;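 for inhibition: phospho-Erk level distribution per well compared with pooled transfected vehicle control wells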). The settings on record: HeLa MKP-3 transfected, phospho-Erk imaging KS statistic, at 10 µM, cells stimulated with TPA for 15 min.
Experiment [4] concerns the target Dual specificity protein phosphatase 6 (Homo sapiens) (UniProt Q16828). Described as above. The note with it: HeLa MKP-3 transfected, phospho-Erk imaging KS statistic; at 10 µM; stronger effect = higher value; cells stimulated with TPA for 15 min.
In experiment [5] the target is Voltage-gated potassium channel subunit beta-2 (Rattus norvegicus) (UniProt P62483). Nature of the experiment: KvBeta enzyme negative modulators, primary screen, biochemical, NADPH fluorescence (AID 622;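 active = fluorescence slope higher than the sample average by over 3 SD, cut at about -0.22 in these data, passing the limit was not always enough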;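 note: slope of raw intensity against log time taken from 70 to 1610 s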). The note with it: recombinant KvBeta, 4-cyanobenzaldehyde reduction, at 10 µM, stronger effect = higher value.
Experiment [6] has the same target. Nature of the experiment: KvBeta positive modulators, primary screen, biochemical, NADPH fluorescence (AID 623;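 active = NADPH fluorescence slope more negative than the mean of all samples by about 3 SD, 99.7% confidence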;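 note: fluorescence intensity change per second fitted from 20 to 320 s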). The note with it: Recombinant KvBeta, NADPH fluorescence decrease slope, 10 min; at 10 µM; stronger effect = lower value.
Experiment [7] has as its target Muscarinic acetylcholine receptor M4 (Homo sapiens) (UniProt P08173). Kind of experiment: compounds altering M4/GIRK thallium flux, either direction, primary screen, M4 allosteric agonist project, cell-based, HEK293 M4/GIRK, BTC-AM (AID 625;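 active = fluorescence slope after compound addition differing from the mean of all tested samples at 99.7% confidence, mostly higher but some lower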;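 note: thallium influx through GIRK channels coupled to M4 in HEK293 cells with BTC-AM dye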). The note with it: at 10 µM, actives lie on both sides.
Experiment [8] is described as follows: inhibitors of larval lipid processing in zebrafish, primary screen, whole organism, PED6 fluorescence, gall bladder and intestine (AID 686;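 active = a full or partial loss of lipid-probe fluorescence in the fish gall bladder, intestine or both, judged by eye; inactive = no fluorescence loss, or compound toxic to the fish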;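 note: larvae 5 to 7 days old with five fish per well; signal comes from phospholipase A2 cleavage of quenched PED6 carried via bile; overnight exposure to compound and PED6 before scoring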). The settings on record: Zebrafish larvae PED6 lipid processing, fluorescence scoring; screened at 20 µM (by protocol).
The nature of experiment [9]: inhibitors of Chlamydomonas gravitaxis, primary screen, whole organism, Chlamydomonas reinhardtii, WT vs cilia-less mutant, absorbance, 96-well (AID 463189).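 Note: 0% = wild type cc124 cells in DMSO and 100% = ciliumless bld1 mutant cells.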 The note with it: OD600 absorbance, 2 days, at 10 µM, stronger effect = higher value.
The target of experiment [10] is Alpha-2C adrenergic receptor (Homo sapiens) (UniProt P18825). Nature of the experiment: modulators of alpha2C/GIRK thallium flux, primary screen, cell-based, HEK293 alpha2C/GIRK1/2 (AID 624;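 active = fluorescence slope after compound addition differing from the mean of all screened samples at 99.7% confidence, in either direction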;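 note: slope of fluorescence ratio to pre-addition baseline per second over 15 to 24 s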). The note with it: thallium flux BTC fluorescence, at 10 µM, actives lie on both sides.
Where [11] appears, read: measured here: cell density z-score.
The mark [12] stands for this setting: measured here: nuclear c-Myc green intensity z-score.
[13] abbreviates: measured here: nuclear pErk red intensity z-score, stronger effect = higher value.

Chain of Voltage-gated potassium channel subunit beta-2 (Rattus norvegicus) (P62483 whole entry, looked up): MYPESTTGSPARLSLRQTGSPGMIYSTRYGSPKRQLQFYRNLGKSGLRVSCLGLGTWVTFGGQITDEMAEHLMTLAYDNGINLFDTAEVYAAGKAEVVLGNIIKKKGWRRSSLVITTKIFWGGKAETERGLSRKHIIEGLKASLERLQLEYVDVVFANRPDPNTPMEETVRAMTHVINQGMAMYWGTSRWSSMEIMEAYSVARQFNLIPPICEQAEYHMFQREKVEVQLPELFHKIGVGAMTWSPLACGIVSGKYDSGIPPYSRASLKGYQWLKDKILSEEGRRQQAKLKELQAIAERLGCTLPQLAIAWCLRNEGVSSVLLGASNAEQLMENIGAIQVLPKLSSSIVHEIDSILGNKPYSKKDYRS
Chain of Dual specificity protein phosphatase 6 (Homo sapiens) (Q16828 whole entry, looked up): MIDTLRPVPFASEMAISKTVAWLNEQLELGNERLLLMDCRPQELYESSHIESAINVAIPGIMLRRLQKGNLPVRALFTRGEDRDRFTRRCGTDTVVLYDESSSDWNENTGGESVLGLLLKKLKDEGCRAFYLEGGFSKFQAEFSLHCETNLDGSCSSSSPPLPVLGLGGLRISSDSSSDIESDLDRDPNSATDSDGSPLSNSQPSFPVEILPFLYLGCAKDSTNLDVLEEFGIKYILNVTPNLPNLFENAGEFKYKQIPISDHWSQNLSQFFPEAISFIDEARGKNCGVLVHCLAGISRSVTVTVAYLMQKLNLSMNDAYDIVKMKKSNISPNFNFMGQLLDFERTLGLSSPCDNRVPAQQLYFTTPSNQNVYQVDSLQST
Chain of Muscarinic acetylcholine receptor M4 (Homo sapiens) (P08173 whole entry, looked up): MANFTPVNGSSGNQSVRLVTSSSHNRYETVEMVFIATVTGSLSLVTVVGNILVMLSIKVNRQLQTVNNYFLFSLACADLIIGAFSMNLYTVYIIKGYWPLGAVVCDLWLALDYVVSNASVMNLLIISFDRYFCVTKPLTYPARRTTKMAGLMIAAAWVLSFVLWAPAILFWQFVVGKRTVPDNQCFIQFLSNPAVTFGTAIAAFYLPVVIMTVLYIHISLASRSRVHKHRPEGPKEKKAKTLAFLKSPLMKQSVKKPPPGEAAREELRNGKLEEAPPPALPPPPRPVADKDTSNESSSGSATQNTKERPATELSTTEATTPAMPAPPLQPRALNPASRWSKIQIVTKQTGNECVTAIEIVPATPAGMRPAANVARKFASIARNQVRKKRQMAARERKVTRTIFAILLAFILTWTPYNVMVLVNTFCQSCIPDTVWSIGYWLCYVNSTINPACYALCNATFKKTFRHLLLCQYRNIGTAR
Chain of Alpha-2C adrenergic receptor (Homo sapiens) (P18825 whole entry, looked up): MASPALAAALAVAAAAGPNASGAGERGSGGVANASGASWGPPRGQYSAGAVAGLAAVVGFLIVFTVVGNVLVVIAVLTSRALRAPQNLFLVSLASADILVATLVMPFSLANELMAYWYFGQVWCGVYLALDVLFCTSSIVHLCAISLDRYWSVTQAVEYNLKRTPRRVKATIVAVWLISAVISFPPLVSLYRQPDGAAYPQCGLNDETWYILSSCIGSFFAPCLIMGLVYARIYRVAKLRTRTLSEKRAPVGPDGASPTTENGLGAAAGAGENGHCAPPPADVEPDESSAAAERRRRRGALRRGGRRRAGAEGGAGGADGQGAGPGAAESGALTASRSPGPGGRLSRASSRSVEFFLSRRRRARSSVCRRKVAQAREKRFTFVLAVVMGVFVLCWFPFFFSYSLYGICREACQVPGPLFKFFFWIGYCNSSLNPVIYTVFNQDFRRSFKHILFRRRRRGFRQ

For orientation: inhibition means the relative decrease from the control value, in per cent. As for `CCN1CCc2c(C#N)c(NCc3ccccc3)nc(NCCO)c2C1`, the cell count in experiment [1] came out at 534. The inhibition was -12% (inactive) in [1], -113% (inactive) in [2], -5.81% (inactive) in experiment [4] and -0.503% (inactive) in experiment [9]. The nuclei count in [2] turned out to be 151%. The figures for the z-score in experiment [3] (setting [11]), in experiment [3] (setting [12]) and in [3] (setting [13]) were 0.614, -1.73 and -1.03, respectively. Also, the figures for the fluorescence slope in experiment [5] and in [7] were -0.398 (inactive) and 0.00361 (inactive), respectively. In addition, in experiment [6], the NADPH fluorescence slope was -3.2e-05 (inactive). Moreover, the molecule was classed as inactive in experiment [8].
`CCOC(=O)c1c(SC)nc(SC)c2c1CCC2`: the cell count in experiment [1] stood at 648. In addition, the inhibition in experiment [1] is -8.1% (inactive); in experiment [2] it was -63.6% (inactive); in [4], -5.62% (inactive); in [9], -10% (inactive). In [2], this molecule registered a nuclei count of 182%. In addition, the z-score amounted to 0.267 in [3] (setting [11]), 0.0457 in experiment [3] (setting [12]) and 1.4 in experiment [3] (setting [13]). Besides, in experiment [5], the fluorescence slope is -0.394 (inactive). The NADPH fluorescence slope in [6] is -4.6e-05 (inactive). Further, in [10], the slope was 0.00956 (inactive). Also, the result in [8] was inactive.
For `COC(=O)C1=C(C)N=C2SC(C)C(=O)N2C1c1ccc(C(=O)OC)cc1` (stereo unspecified), in [1], the cell count amounted to 746. Further, the inhibition in experiment [1] was -2.4% (inactive); in experiment [2], -42.3% (inactive); in experiment [4], 9.61% (inactive); in experiment [9], 1.12% (inactive). The molecule further displayed a nuclei count in experiment [2] of 164%. For the same molecule, the values for the z-score in experiment [3] (setting [11]), in [3] (setting [12]) and in [3] (setting [13]) were 0.938, -0.219 and -3.03, respectively. Further, the figures for the fluorescence slope in experiment [5] and in experiment [7] were -0.448 (inactive) and 0.00486 (inactive), respectively. Also, in experiment [6], the NADPH fluorescence slope is -4.8e-05 (inactive). For the same molecule, in [8], the outcome was inactive.
For the molecule `CC1(C)Cc2c(c(-c3ccccc3)[nH]c(=O)c2C#N)CS1`, the cell count in [1] was 499. Besides, the inhibition in [1] was -15.7% (inactive); in experiment [2] it was -47.8% (inactive); in [4] it was 14.7% (inactive); in experiment [9] it was -6.24% (inactive). The molecule further showed a nuclei count in experiment [2] of 131%. In addition, the z-score was 1.65 in [3] (setting [11]), -1.74 in experiment [3] (setting [12]) and -0.608 in experiment [3] (setting [13]). Moreover, the fluorescence slope in experiment [5] was -0.426 (inactive); in [7] it was 0.0044 (inactive). For the same molecule, the NADPH fluorescence slope in experiment [6] is -2.8e-05 (inactive). Also, the outcome in [8] was inactive.
`N#C/C(C(=O)NCc1ccccc1)=C1\SC(CCO)C(=O)N1c1ccccc1` (stereo unspecified): the cell count in experiment [1] is 501. The inhibition is -3.4% (inactive) in experiment [1], -97.3% (inactive) in experiment [2], 5.42% (inactive) in [4] and -13.8% (inactive) in experiment [9]. The same molecule gave a nuclei count in experiment [2] of 120%. Besides, the figures for the z-score in experiment [3] (setting [11]), in experiment [3] (setting [12]) and in experiment [3] (setting [13]) were 0.0433, 1.04 and -2.12, respectively. Further, the results for the fluorescence slope in experiment [5] and in experiment [7] were -0.429 (inactive) and 0.00513 (inactive), respectively. The NADPH fluorescence slope in experiment [6] is -1.4e-05 (inactive). Further, in experiment [8], the outcome was inactive.
Turning to `COc1ccc(-n2ccc(=O)c3c2CCCC3=O)cc1`, in experiment [1], the cell count was 538. The inhibition in experiment [1] was -18% (inactive); in experiment [2], -24.2% (inactive); in [4] it was -3.97% (inactive); in experiment [9], -7.89% (inactive). The molecule also gave a nuclei count in experiment [2] of 175%. Besides, the z-score is 0.411 in experiment [3] (setting [11]), 1.24 in experiment [3] (setting [12]) and 0.919 in experiment [3] (setting [13]). Moreover, the fluorescence slope in experiment [5] was -0.383 (inactive); in experiment [7], 0.00531 (inactive). Further, the NADPH fluorescence slope in experiment [6] was -5.1e-05 (inactive). The call in [8] was inactive.
As to `O=C1C=C(NCCNc2c(F)c(F)c(CO)c(F)c2F)CCC1`, the cell count in experiment [1] came to 504. Also, the inhibition in experiment [1] was -12.3% (inactive); in [2], -87.2% (inactive); in [4], 17.8% (inactive); in experiment [9] it was 32.9% (inactive). The nuclei count in [2] stood at 105%. The values for the z-score in experiment [3] (setting [11]), in [3] (setting [12]) and in [3] (setting [13]) were 0.485, -0.53 and -1.21, respectively. Further, the fluorescence slope in experiment [5] is -0.396 (inactive); in experiment [7] it was 0.00657 (inactive). In [6], the NADPH fluorescence slope is -1.8e-05 (inactive). In addition, the molecule was called inactive in [8].
As to `O=C(O)c1c[nH]c2ccc(S(=O)(=O)N3CCOCC3)cc12`, the cell count in [1] is 597. In addition, the inhibition was -4.4% (inactive) in [1], -208% (inactive) in [2], 5.42% (inactive) in experiment [4] and 8.59% (inactive) in [9]. In experiment [2], this molecule showed a nuclei count of 144%. The values for the z-score in experiment [3] (setting [11]), in experiment [3] (setting [12]) and in experiment [3] (setting [13]) were -0.324, -1.59 and 0.18, respectively. For the same molecule, the fluorescence slope was -0.496 (inactive) in experiment [5] and 0.00433 (inactive) in experiment [7]. In [6], the NADPH fluorescence slope is -6.6e-05 (inactive). In [8], the molecule was called inactive.
Take `CCOC(=O)c1c(C)[nH]c(/C(C)=N/O)c1C`: in experiment [1], the cell count amounted to 668. Moreover, the inhibition is -10.2% (inactive) in experiment [1], -400% (inactive) in experiment [2], 1.12% (inactive) in experiment [4] and 87.2% (active) in experiment [9]. Further, the nuclei count in experiment [2] worked out at 161%. Moreover, the z-score was -0.0773 in experiment [3] (setting [11]), -1.42 in [3] (setting [12]) and -0.664 in experiment [3] (setting [13]). Moreover, the values for the fluorescence slope in experiment [5] and in [7] were -0.526 (inactive) and 0.00562 (inactive), respectively. Further, the NADPH fluorescence slope in experiment [6] was -3.4e-05 (inactive). The molecule was called inactive in experiment [8].
Consider `Cc1ccc(Cn2ncc3c(N4CCN(c5ccc(C)cc5)CC4)ncnc32)cc1`, for which, in experiment [1], the cell count was found to be 548. Besides, the inhibition was -0.1% (inactive) in [1], 2.9% (inactive) in experiment [2], 17.8% (inactive) in experiment [4] and -10.9% (inactive) in experiment [9]. Moreover, the nuclei count in experiment [2] was found to be 164%. Also, the figures for the z-score in experiment [3] (setting [11]), in [3] (setting [12]) and in experiment [3] (setting [13]) were 0.777, 0.779 and 1.42, respectively. Also, the fluorescence slope in experiment [5] was -0.39 (inactive); in experiment [7], 0.00638 (inactive). For the same molecule, the NADPH fluorescence slope in [6] is -5.3e-05 (inactive). Also, the call in [8] was inactive.
For the molecule `CCOC(=O)C1(c2nc(N)cs2)COC(=O)C1` (stereo unspecified), in experiment [1], the cell count came out at 529. Also, the inhibition in experiment [1] was -7.1% (inactive); in [2], 15.9% (inactive); in experiment [4], 16% (inactive); in experiment [9], -13.2% (inactive). In addition, in experiment [2], the nuclei count worked out at 110%. Besides, the z-score in [3] (setting [11]) was 1.01; in [3] (setting [12]) it was 1.47; in experiment [3] (setting [13]) it was -1.03. The fluorescence slope in experiment [5] is -0.497 (inactive); in [7] it was 0.00548 (inactive). In addition, in [6], the NADPH fluorescence slope is -5e-05 (inactive). Besides, the call in [8] was inactive.
With `Cc1cc(NC(=O)CSc2nc(-c3cccnc3)ccc2C#N)no1`, in experiment [1], the cell count was found to be 733. Moreover, the inhibition was -10.3% (inactive) in [1], -53% (inactive) in experiment [2], 4.25% (inactive) in experiment [4] and 44.8% (inactive) in experiment [9]. Also, in [2], the nuclei count is 171%. For the same molecule, the figures for the z-score in experiment [3] (setting [11]), in experiment [3] (setting [12]) and in experiment [3] (setting [13]) were 0.472, 0.655 and -0.248, respectively. The results for the fluorescence slope in experiment [5] and in experiment [7] were -0.414 (inactive) and 0.00502 (inactive), respectively. In experiment [6], the NADPH fluorescence slope was -4.1e-05 (inactive). Moreover, the call in experiment [8] was inactive.
